The list is not random: actives were taken first. Their share in the collection is about 2.9%.
KKLEB tox: reduces viability of KKLEB cystic fibrosis airway cells | AID 602141 | activity change (cytotoxicity), % at 5 µM | 360,000 compounds, 0.36% hits | KKLEB CF airway cells viability, ATPlite luminescence, overnight; active compounds read low; cells stimulated with P. aeruginosa culture filtrate;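 active = corrected activity change at or below -50% at 5 µM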
Peg3 promoter: reduces Peg3 promoter-driven luciferase expression in HeLa; HeLa PEG-Prom luciferase reporter, luminescence, overnight; inhibition, % at 20 µM; 360,000 compounds, 1.7% hits; AID 588405;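 active = inhibition of at least 50% at 20 µM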
Shn3 inh set2: Schnurri-3 reporter inhibition in Clone20 osteoblasts; Clone20 osteoblast Shn3 3'UTR firefly luciferase, 24 h; inhibition, % at 12.5 µM; 360,000 compounds, 0.52% hits; AID 588674;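 active = mean inhibition of at least 75% with every replicate also reaching 75%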
EBV LMP1 NFkB: inhibitors of Epstein-Barr LMP1-induced NF-kappaB reporter | 350,000 compounds, 0.69% hits | inhibition, % at 12.5 µM | LMP1-induced NF-kappaB luciferase reporter cells, luminescence; in the data active = inhibition above about 41%
CF NFkB block: blocks PAF-induced NF-kB reporter in cystic fibrosis cells; KKLEB NF-kB-GFP reporter, GFP fluorescence overnight; inhibition, % at 5 µM; 360,000 compounds, 0.86% hits;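 active = at least 50% inhibition at 5 µM, scaled per plate between neutral and stimulator controls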;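 also: PAF is a Pseudomonas aeruginosa culture filtrate used as stimulus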
TRPM1 prom inh: MITF TRPM1 promoter inhibition in SK-MEL-5 cells; SK-MEL-5 TRPM1 promoter luciferase, 24 h; inhibition, % at 12.5 µM; 330,000 compounds, 0.83% hits;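 active = mean inhibition across replicates of 60% or more, whatever share of single replicates reaches that level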
CF NFkB conf: CF NF-kB inhibition confirmation, single concentration; shares compounds with CF NFkB block; KKLEB CF airway cells, PAF-induced NF-kB-GFP fluorescence, overnight; inhibition, % at 5 µM; 1,300 compounds, 64% hits; in the data active = inhibition above about 40%;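 also: stimulus PAF is a Pseudomonas aeruginosa filtrate and not platelet activating factor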
Hits are given with their value; 0 = inactive; ? = inconclusive; - = not tested or not shown.

SMILES	KKLEB tox	Peg3 promoter	Shn3 inh set2	EBV LMP1 NFkB	CF NFkB block	TRPM1 prom inh	CF NFkB conf
CCC1NC(=O)c2cc3ccccc3cc2-n2c1nc1ccc(F)cc1c2=O (centres undefined)	0	0	0	0	0	-	-
C#Cc1cccc(Nc2nc(NC(C)C)nc3ccsc23)c1	0	0	0	-	50	-	0
NC(N)=N/N=C/c1ccccc1	0	0	0	0	0	0	-
COc1ccc(-c2nc(S(=O)(=O)c3ccccc3)c(N3CCN(C)CC3)o2)cc1	0	0	0	0	0	-	-
Cc1ccc2nc(SCC(=O)Nc3cc(C(F)(F)F)ccc3N3CCOCC3)[nH]c2c1	0	0	0	0	50.2	0	77.6
CC12CCC(=O)C=C1CCC1C2C(O)CC2(C)C1CCC2(O)C(=O)COC(=O)CCC1CCCC1 (centres undefined)	0	0	0	-	53	-	0
CC(=O)N1CCN(c2ccc(NC(=O)c3ccc([N+](=O)[O-])o3)cc2Cl)CC1	0	101	96	0	62	95	0
Cc1cccc(N(Cc2cc(=O)[nH]c3ccccc23)C(=O)CCl)c1	0	95	0	0	72	76	108
C[C@@H]1CN([C@H](C)CO)C(=O)c2cc(Br)cnc2O[C@@H]1CN(C)C(=O)Cc1ccccc1	0	0	0	0	0	-	-
Cc1cc(F)ccc1C(O)c1ncc(-c2ccccc2F)[nH]1 (centres undefined)	0	0	0	-	0	-	-
O=C(NCc1ccccn1)C1CCCN(S(=O)(=O)c2cc(Cl)ccc2Cl)C1 (centres undefined)	0	99	0	0	87	98	0
O=C(O)CSc1nnc(-c2ccc3c(c2)OCO3)o1	0	0	0	0	0	0	-
COc1ccc(-c2csc(/C(C#N)=C\c3ccc(O)c([N+](=O)[O-])c3)n2)cc1OC	0	0	0	0	79	0	80
Cc1ccc(-c2ccc(CN3C(C(C)C)C(=O)N(Cc4cn(Cc5ccco5)nn4)CCS3(=O)=O)cc2)cc1 (centres undefined)	0	56	0	0	69	-	0
CC1(C)CN(C2CCCCC2)C(=O)[C@H]1CC(=O)Nc1ccc(Br)cc1	0	0	0	0	0	-	-
O=C(COC(=O)c1ccc2ncsc2c1)Nc1ccc(OC(F)(F)F)cc1	0	0	0	0	52	0	0
CC1(C)CC(=O)C=C(c2ccc(-c3cccc(C(N)=O)c3)cc2)C1=O	0	0	0	0	0	-	-
Cc1ccc(NC(=S)N(CCCN2CCCC2)Cc2cccn2Cc2ccc(Cl)cc2)cc1C	0	102	0	0	51	0	0
O=C(Nc1ccncc1)c1c(Cl)cccc1Cl	0	0	0	0	64	0	71
COc1ccc(-c2nc(NC(=O)c3ccc(OCC(=O)Nc4ccc(F)cc4)c(OC)c3)sc2C)cc1	0	0	0	0	54	0	72
OCCN1CCN(c2ncnc3ccc(Br)cc23)CC1	0	0	0	0	53	0	67
CC(C)[C@H](NC(=O)c1ccccc1Cl)C(=O)OCC(=O)NCc1ccc2c(c1)OCO2	0	0	0	0	0	0	-
COc1ccc(C(O)c2ncc(-c3ccccc3Cl)[nH]2)cc1F (centres undefined)	0	0	0	-	0	-	-
COc1cc(O)c(C(C)=O)c2c1C=CC(C)(C)O2	0	0	0	0	0	0	-
Nc1ncc([N+](=O)[O-])c(N2CCCCCC2)n1	0	0	0	0	67	0	91
SMILES	KKLEB tox	Peg3 promoter	Shn3 inh set2	EBV LMP1 NFkB	CF NFkB block	TRPM1 prom inh	CF NFkB conf
CC(=O)OCC(=O)C1(O)CCC2C3CCC4=CC(=O)CCC4(C)C3(Cl)C(O)CC21C (centres undefined)	0	0	0	0	77	0	0
CC(C)(CNC(=O)CO/N=C1/C=C2CCC3C(C(O)C[C@@]4(C)C3CC[C@]4(O)C(=O)CO)[C@@]2(C)CC1)C(O)C(=O)O (some centres undefined)	0	0	0	0	70	0	0
O=C(N/N=C\c1ccc(Cl)s1)c1ccc(Cn2cccn2)o1	0	0	0	0	0	0	-
Cc1ccccc1NC(=O)COC(=O)c1ccc(S(C)(=O)=O)c([N+](=O)[O-])c1	0	89	0	0	53	0	0
O=C(CNc1ccc2ccccc2c1)N/N=C/c1ccc([N+](=O)[O-])o1	0	0	0	0	0	0	-
COCc1ccc(CN2CCC(n3nccc3NC(=O)c3ccc4c(c3)OCO4)CC2)o1	0	0	0	0	0	-	-
COc1cccc(-c2cn3nc4c(nc3n2)CCCC4)c1	0	0	0	0	0	0	-
FC(F)(F)c1cccc(NC(=S)Nc2ccc(Cl)c(Cl)c2)c1	0	0	0	0	0	0	-
CC(N)=Nc1ccc([N+](=O)[O-])cc1	0	0	0	0	0	0	-
Nc1ccccc1CCc1ccccc1N	0	0	0	0	0	-	-
Cc1ccc(S(=O)(=O)NC(=O)N2CCCC2)cc1	0	0	0	0	0	0	-
O=C(c1ccccc1F)N1CCN(c2ccc([N+](=O)[O-])c(NCc3cccnc3)c2)CC1	0	0	0	-	0	-	-
C=CCSc1nc2ccccc2n1C(=O)/C=C/c1ccc(OC)c(OC)c1	0	104.4	97.7	0	91.9	0	103.4
COc1cc(OC)c2c(-c3ccccc3)cc(=O)oc2c1C(CCN1CCOCC1)c1ccc2c(c1)OCO2 (centres undefined)	0	0	0	0	0	0	-
CC(=O)c1c(C)[nH]c(C(=O)COC(=O)c2ccc(C)s2)c1C	0	0	0	0	64	0	0
COc1ccccc1C(=O)NCCC(=O)NCCC12CC3CC(CC(C3)C1)C2	0	0	0	0	0	0	-
O=C(Nc1cccc(-c2cnc3ccccc3n2)c1)c1cccc(NC(=O)c2ccco2)c1	0	0	0	0	67	0	108
COc1ccc(/C=C/C(=O)c2cc(F)ccc2OC(=O)c2ccccc2OC)cc1OC	0	52	0	0	71	0	43
COc1ccc(NC(=O)COC(=O)c2c(NC(C)=O)sc(C)c2C)cc1	0	0	0	0	56	-	0
CCN(CC)C(=O)Cn1cc(C(=O)C(=O)Nc2ccc3c(c2)OCO3)c2ccccc21	0	0	0	0	0	-	-
COc1ccc(Cl)cc1/C=C1/C(=O)ON=C1C	0	0	0	0	0	0	-
Cc1ccccc1NC(=O)Cc1nc(COC(=O)c2ccc(S(C)(=O)=O)c([N+](=O)[O-])c2)cs1	0	101	?	0	77	73	0
CCC1CCc2c(sc(NC(=O)c3cnccn3)c2C(N)=O)C1 (centres undefined)	0	0	0	0	65.2	0	0
CN(C1=NS(=O)(=O)N=C(N(C)c2ccccc2)O1)c1ccccc1	0	0	0	0	0	-	-
COc1cc2ccnc(C=NO)c2cc1OC	0	0	0	0	0	-	-
